# Results published in PubChem BioAssay (NCI).
# Compounds without any hit were thinned out: in the full panel of roughly 79,000, 15% have a hit. Values without a mark were called inactive. Active and inactive are the calls of the source. Rule as the data show it: active = growth inhibition above about 70%; inactive = the rest.
# How the values were obtained:
# [1] = NCI Yeast Anticancer Drug Screen. Data for the rad50 strain (AID 155);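 also: 0% = growth of vehicle-only cultures of the same strain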; details: S. cerevisiae rad50 strain growth inhibition, hits give high values
# In short: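 Growth of the mutant yeast was measured after compound exposure and referenced to vehicle-treated cultures.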
# [2] = NCI Yeast Anticancer Drug Screen. Data for the mec2-1 strain (AID 157); details: S. cerevisiae mec2-1 strain, hits give high values
# In short: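 Each compound was tested on mec2-1 yeast, a strain altered in DNA damage repair or cell cycle control. Growth inhibition is reported relative to vehicle.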
# [3] = NCI Yeast Anticancer Drug Screen. Data for the sgs1 mgt1 strain (AID 161);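 also: 0% = growth of cultures given vehicle only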; details: S. cerevisiae sgs1 mgt1 strain, hits give high values
# In short: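 Test agents were incubated with a DNA-repair-mutant yeast strain. Growth was then read and compared against vehicle-treated controls.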
# [4] = NCI Yeast Anticancer Drug Screen. Data for the cln2 rad14 strain (AID 165);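 also: 0% = growth equal to vehicle treated cultures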; details: S. cerevisiae cln2 rad14 strain, hits give high values
# In short: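 Test compounds were added to cln2 rad14 yeast cultures; inhibition of growth was then determined by comparison with vehicle treatment.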
# [5] = NCI Yeast Anticancer Drug Screen. Data for the bub3 strain (AID 167); details: S. cerevisiae bub3 mutant strain, hits give high values
# In short: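 Whole-cell yeast assay. The mutant strain was incubated with compounds, and growth inhibition was determined by comparison with vehicle-treated cells.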
# [6] = NCI Yeast Anticancer Drug Screen. Data for the mlh1 rad18 strain (AID 175); details: S. cerevisiae mlh1 rad18 strain growth inhibition, hits give high values
# In short: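 Inhibition values reflect reduced growth of mutant yeast versus vehicle-treated controls following compound exposure; the mutations affect DNA damage repair.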
# [7] = at 5.0 µM (retest, dose inferred, filed as 0.5)
# [8] = at 50.0 µM (retest, dose inferred, filed as 5.0)
Structure (SMILES),"growth inhibition [1, 7]","growth inhibition [1, 8]",growth inhibition ([1]; at 50.0 µM),"growth inhibition [2, 7]","growth inhibition [2, 8]",growth inhibition ([2]; at 50.0 µM),"growth inhibition [3, 7]","growth inhibition [3, 8]",growth inhibition ([3]; at 50.0 µM),"growth inhibition [4, 7]","growth inhibition [4, 8]",growth inhibition ([4]; at 50.0 µM),"growth inhibition [5, 7]","growth inhibition [5, 8]",growth inhibition ([5]; at 50.0 µM),"growth inhibition [6, 7]","growth inhibition [6, 8]",growth inhibition ([6]; at 50.0 µM)
COc1ccc(CCC2(C)OCCC(C)O2)cc1 (configuration not stated),12%,92% (active),-13.5%,13%,96% (active),-6.35%,16%,91% (active),-4.35%,10%,95% (active),28.6%,-3%,76% (active),-16.1%,19%,94% (active),-26.8%
Cn1c(CN(Cc2nc3ccccc3n2C)Cc2nc3ccccc3n2C)nc2ccccc21,7%,73% (active),76.7% (active),2%,85% (active),87.9% (active),3%,72% (active),69.7%,3%,89% (active),68.8%,4%,47%,56.2%,3%,80% (active),56%
Cc1cc(Nc2ccc(N=Nc3ccc(O)c4ncccc34)cc2)nc(C)n1,1%,31%,71.1% (active),-4%,21%,52.5%,-2%,35%,47.9%,-41%,6%,23%,5%,4%,60.9%,0%,37%,75.5% (active)
CCCCCCCCCCC(C(=O)OCCCC)P(=O)(OCCCC)OCCCC (configuration not stated),11%,95% (active),36.4%,9%,95% (active),73.2% (active),8%,86% (active),30.8%,13%,96% (active),81.2% (active),4%,95% (active),21.1%,6%,94% (active),59.3%
O=NNc1nc(-c2ccccn2)nc2ccccc12,-7%,96% (active),96.5% (active),7%,99% (active),97.9% (active),-4%,97% (active),98.2% (active),-2%,92% (active),41.2%,-14%,98% (active),19.9%,1%,99% (active),98.5% (active)
O=C(/C=C/c1ccccc1)NOC(=O)/C=C/c1ccccc1,42%,93% (active),97.5% (active),34%,95% (active),99.2% (active),66%,94% (active),98.9% (active),25%,91% (active),98.5% (active),34%,92% (active),99% (active),42%,93% (active),98.5% (active)
COC1=C(OC)C(=O)C(SCc2ccco2)=CC1=O,37%,98% (active),50.6%,29%,99% (active),73.3% (active),53%,99% (active),77.3% (active),51%,90% (active),36.9%,56%,99% (active),62.1%,28%,77% (active),65%
CN(C)c1ccc2c(c1)N(C)c1ccccc1C2(Cl)c1ccccc1 (configuration not stated),96% (active),99% (active),99.2% (active),99% (active),100% (active),99.5% (active),90% (active),99% (active),99.3% (active),70% (active),98% (active),99.2% (active),89% (active),99% (active),99.3% (active),95% (active),99% (active),99.4% (active)
COc1ccccc1N=Nc1c(N)nc(N)[nH]c1=O,4%,14%,6.4%,-10%,16%,1.05%,-17%,14%,-2.05%,0%,-7%,11.6%,-2%,-2%,52.5%,15%,20%,9.8%
